The assay concerns the target T1, FBXL12, Q9NXK8.
T1 chain: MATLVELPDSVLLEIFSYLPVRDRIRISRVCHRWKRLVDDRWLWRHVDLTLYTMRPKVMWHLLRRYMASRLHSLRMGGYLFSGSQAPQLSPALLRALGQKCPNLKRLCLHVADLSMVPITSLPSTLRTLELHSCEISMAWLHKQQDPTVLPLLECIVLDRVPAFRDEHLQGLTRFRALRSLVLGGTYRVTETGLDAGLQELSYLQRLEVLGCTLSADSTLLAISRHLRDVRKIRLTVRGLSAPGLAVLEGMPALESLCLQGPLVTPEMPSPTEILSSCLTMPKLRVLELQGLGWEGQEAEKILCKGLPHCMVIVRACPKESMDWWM
The assay can be described thus: median log2 fold change of GCK-ALFA target abundance (FLAG IP / Myc IP barcode read proportion) (log2 ratio); each designed protein is fused to an ALFA-tag nanobody in HEK293 cells to bring the named protein to FLAG-tagged glucokinase (GCK); Myc marks an untargeted standard; higher = target protein stabilised (more abundant). The following applies: target protein: 3xFLAG-MCP-GCK-ALFA reporter; HEK293 landing pad (RPLP). On the procedure: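 LABEL-seq trans screen in HEK293 landing-pad cells. Each de novo designed 100-aa effector handle, binding the indicated effector (E3 ligase, DUB or autophagy protein), is fused to a constant NbALFA target handle and induced with 2 ug/mL doxycycline. A FLAG-MCP-GCK-ALFA target and a Myc-MCP standard reporter were transfected, and after 48 h circRNA barcodes were recovered by anti-FLAG and anti-Myc IP and sequenced. The value is the median across barcodes (at least 3 per design) of log2(FLAG/Myc read-proportion ratio), with the two transfection replicates pooled. Negative values mean degradation and positive values mean stabilisation of the target.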

B1: FBXL12_hotspot_24_51 (protein)
chain: QTITLVVRADLDLDPRDSPEEKRARLRAAVEGFLGSVETGIALADLMAARGRGAVDREAFEAAAAALLAAAEALGEADLAARVRAARARFLAAADRLEAA
For B1, the “median log2 fold change” value was determined as 0.0803.

B2: FBXL12_hotspot_28_55 (protein)
chain: MKLEIRVRGPPEEVAKRILELVDAIVEVARQRKEELQRKVEEEGMPEEEARAELEENADRLLSALESLERNAESLPPELREEVLRRIREAREEIERIRKE
For the molecule B2, the “median log2 fold change” value was determined as 0.147.

B3: FBXL12_hotspot_28_54 (protein)
chain: MKIEVKVSGPKEQVAQRILELLEALKQLVEELKKEYKEVKEKDPEKLPEFEKELEEKLEKIKSIAESLVKQAKELGEEAYKKAKEKAEEVKKAIEELKKA
For B3, the “median log2 fold change” value is -0.418.

B4: FBXL12_hotspot_105_2 (protein)
chain: MARVRVGSTGPRALPLTVAGLAFAIYRGDEEEAERLRREAEALIAKRPAAEELRRLLEEAVALARALRAAAEAGDAAAAAAAAARLAAVIDELARLVEAE
In the case of B4, the “median log2 fold change” value is -0.835.

B5: FBXL12_hotspot_54_70 (protein)
chain: KVVTIRVRAETIEAARRTVETAVEIARGLREAGIEVEVELELEAEDVEAAARLAAEARHAFERIGARRIEVRLRLARPEDAPVFERLFAEELERLRREEE
Take B5: the “median log2 fold change” value is -0.0489.

B6: FBXL12_hotspot_23_50 (protein)
chain: MRELVLGIGGRPPEEQRAGALRAAELAAAFRPVADRIVVRLGPGVDGAVAAALRRVLEEDYGAEVLSETPEEAVPPEEVEALVAELRAAAEAAEARRRAA
Take B6: the “median log2 fold change” value came to 0.248.

B7: FBXL12_hotspot_52_65 (protein)
chain: MRTVELVLVLQGDDVEAARRLLDRGVAIAEGLKAAGVRVRVVIEYSGSLESVPAVVEAMRRFKALGAEVRVVVSDDPALAEARAALRAAAEELGAEFVVR
With B7, the “median log2 fold change” value was -0.218.

B8: FBXL12_hotspot_54_67 (protein)
chain: KTVTLVLRATTVEALRTTLATGVAIAKGLLAAGIRVRVVIRADSEDVLEATRIATRAAAELEALGAEDITVEIKVETEEEREEVEREAARVRAEAEAERA
B8: the “median log2 fold change” value is -0.0916.

B9: FBXL12_hotspot_52_64 (protein)
chain: MRTVTIRVRIESPDMAMARRTTETAAAIARGLAAAGVRVVLEVEAAHLEALRFATRELARVAAELGAELRVRVHPSLDPEEVERVYREALAEAEAEAAAA
In the case of B9, the “median log2 fold change” value is -0.455.

B10: FBXL12_hotspot_23_46 (protein)
chain: MRTLVIHLTEQSPEEMVKATYYATKLAYLAVKHGWEVVLRASDAVTAMAARIIAEEIERRTGKEVRVEAEERPETAEEAEELRPRFEEAVRKAIEEVEAE
Regarding B10, the “median log2 fold change” value is -0.32.

B11: FBXL12_hotspot_35_59 (protein)
chain: MRTVRVVFRGTSPEGARYMALAAALAAKELGARVEIEIDPNESREVRIIAGALMVLAEGRSLEEVVEELGLTEEEVEEMKRIAEELRKETERLAAELRAR
With B11, the “median log2 fold change” value is -0.274.

B12: FBXL12_hotspot_23_48 (protein)
chain: MRTLVLSTRGVAPEDREAAARYAAEMIVAAGRAGWRVRVVLQDRESLELAALIAAMARLVTGAEVVVLTDAAEELERLMEERREEARRLVEEARARLDAE
Turning to B12, the “median log2 fold change” value is -0.469.

B13: FBXL12_hotspot_35_58 (protein)
chain: MRVVVVRFEGSSEEGALYMATAALLAQRVLGARVVVEIHPDESREVRIIAAALRHLAEGLSWEEIREELGLTEEEMERARELAERLRAEVERLAAELRAR
Turning to B13, the “median log2 fold change” value was -0.372.

B14: FBXL12_hotspot_54_68 (protein)
chain: KTVLLVVRATTVEALRRTLETAVAIAEGLLAAGHRVRVEIRVDSEDVLEATRLATRAAERLEALGAEDIRVEVRVETEEEKEEVERVAEETRREERERRA
Consider B14, for which the “median log2 fold change” value is -0.347.

B15: FBXL12_hotspot_28_53 (protein)
chain: MKRTVIVRGEPEQVGQQILALLEAITEQAKALKAQLEANKNGDPAVLAELKEKLAKLESILESLKEEAERIRPQLSPELQARIDAAIEAAEKALKAAKAV
For the molecule B15, the “median log2 fold change” value worked out at 0.0582.

B16: FBXL12_hotspot_23_47 (protein)
chain: MRTLVLSTFGTAPEDREASLEYAARLIVAAGRHGWRVVVVLEDRSSLELAATIAAMAKLVVGAEVVVKTDAEEELRELMERNRERAAELVAAAEAALAAE
On to B16, for which the “median log2 fold change” value was -0.0403.

B17: FBXL12_hotspot_23_44 (protein)
chain: MRLLRISLVEKPPEELRAGALYQAEVAALAILEGWEVEIEAEHPEAVAAAHAIARALREVTGKEVKVSRPLKPEERPLAEELLPELIAAIRAAIAAHRAR
For B17, the “median log2 fold change” value was 0.0454.

B18: FBXL12_hotspot_54_66 (protein)
chain: KTVTLVVRAETVEALRTTLATALAIAEGLLAAGITVRVEIRARSEDVLEATRLATRAAERLEALGAEDIRVEVEVETEEERREVERVAEEERRRERERRA
With B18, the “median log2 fold change” value was -0.267.

B19: FBXL12_hotspot_20_43 (protein)
chain: MLLIRARLVGTREQMITTLRYAAAVVRALAERRRAANDATPEALALLEELARLYEEAAERLEAAPEEEWPAIRAATAAEQARLNERLEAELEAQERERAA
With B19, the “median log2 fold change” value is -0.466.

B20: FBXL12_hotspot_23_49 (protein)
chain: MRTLRIHLVSRDPEQNRAAARYAAELATRAVLHGWRVVLSGDDRRTVAAAHAVARVVEEVTGKEVEVTEPLHPEEEPLAEELAEELRPVVEAAKAAELAA
For B20, the “median log2 fold change” value was -0.0469.

B21: FBXL12_hotspot_35_62 (protein)
chain: MRRVVVRFTSPTPEGARYMAVTALLASRELGAEVEIEVAPDASLEIRRIAAALYALVTGVPVSEALARFGLPESEAPAVEAEAERLRAEVDEELARLRAR
For B21, the “median log2 fold change” value amounted to 0.1.

B22: FBXL12_hotspot_54_69 (protein)
chain: KTVLIVVEAETLPALERSLATALEIARGLRAAGVRVEVRIRVRHPDVAAAAEAATRAAAEFRELGAERIEVEIETATEEDRERAEAARRETEARLAAEKA
With B22, the “median log2 fold change” value is -0.0113.

B23: FBXL12_hotspot_52_63 (protein)
chain: MRTVTIVVSVESPDMEMARRTTETAAAIAEGLAAAGVRVVLVVRAAHADALAFATRRLAEVAARLGAELRVETHPSLDPAEVAAIAAAARAAAAAAAAAA
Take B23: the “median log2 fold change” value is -0.889.

B24: FBXL12_hotspot_35_57 (protein)
chain: MRTVVVQNAGSSLEGVRYAALAALVAVRVLGARLEVQISPDASREQRLILAAAEALASGRPLEEVVAERGLSEEELEEVRRIAEELRAEAERAVAELRAR
Regarding B24, the “median log2 fold change” value is -0.0958.

B25: FBXL12_hotspot_59_71 (protein)
chain: MRRVVVRGDPEAALRQARALLEALLELLVRHEGTPQEPRLLELLESTYRELLRTARELGDEAAIAAARAAIEAAEKRLSPELAARLRAAVAAAEAAVEAE
B25: the “median log2 fold change” value is -0.323.

B26: FBXL12_hotspot_35_60 (protein)
chain: MRTVRVVFEGTSPEGARYMALAAALAARELGARVEVRLDPSESREVKVIAAALRVLAEGRPLEEVVEELGLTEEEIEEMEKILEELREEVERLSAELRAR
Take B26: the “median log2 fold change” value is -0.434.

B27: FBXL12_hotspot_109_3 (protein)
chain: KSVIVVLASGSPEHAETTFQTGVEIVKGLAEAGVKVGLLILTTKENEAIAEKALEEVKDYVAVSELVVFPTKEEFEAQLDKVKEEKIKRLEEKLEKLEEE
On to B27, for which the “median log2 fold change” value was 0.364.

B28: FBXL12_hotspot_23_45 (protein)
chain: MRKLVITFAEAPDEEMVKATYYATKLALLAAEHGWEIVLRADNAVTGMAARIVAEAVEKRTGKKVEVIVKEDPSTKERAEKLAPKYEAAVEKAIAEVEAS
As to B28, the “median log2 fold change” value was -0.506.

B29: FBXL12_hotspot_28_52 (protein)
chain: MKVEVRVSGDPEQVAAQLLALLEAMTKIAKELAKELKKTKETDPSKVEEKRKEAEEAAEKIRSMVESILRQAESLSPEQQAQVRAAAEETFKALEELEKT
Regarding B29, the “median log2 fold change” value is -0.0427.

B30: FBXL12_hotspot_35_61 (protein)
chain: MRVVRVVFEGTSVEGARYMALAALLAKEALGAKVEIELSPSESREVRVIAAALRMLAEGKSIEEVKEELGLSEEEVEEMKRLAEELRAETAELLAELKAR
With B30, the “median log2 fold change” value is -0.36.

B31: FBXL12_hotspot_20_42 (protein)
chain: MLRLRVGVSEDVEANRGSLLRAAELVEAFADRLAAEFPELAEVIARLRETARRAREAAARLPGLSPEEARALVREMSEEIAEVVEEASRAAEAARARRAA
As to B31, the “median log2 fold change” value was determined as 0.115.

B32: FBXL12_hotspot_28_56 (protein)
chain: AKRTVIVKGPPEQRAELMLKLAKAILEKSKELYKELKKVKDKDEEKVKELLEKLEKLADLAKSLLENAKKTLPKEYEEVVKEIEKLTKEVEKILKEAKKL
Take B32: the “median log2 fold change” value is -0.777.

Source of the values: the supplement of paper PMC12632987.
